We go through 5 molecules from PubChem BioAssay AID2061322 (National Center for Advancing Translational Sciences (NCATS), 2025).

A short description of the test: Identification of antibody-drug conjugate (ADC) payloads which are substrates of ATP-binding cassette drug efflux transporters: ABCG2-HEK293-R5 cell line with Ko143. Conditions: ABCG2-HEK293-R5 with Ko143, CellTiter-Glo viability, 48 h. From the text: Antibody-drug conjugates (ADCs) feature an antibody recognizing a specific protein joined to a potent toxic payload. Numerous antibody-drug conjugates have received FDA approval; however, clinical resistance arises. Resistance mechanisms include decreased expression or mutation of the antibody target, impaired payload release, or increased expression of ATP-binding cassette (ABC) efflux transporters associated with multidrug resistance. We therefore sought to characterize the interaction of ABC multidrug transporters with ADC payloads. We performed a high-throughput screen with 27 common ADC payloads using cells lines expressing ABC transporters P-glycoprotein (P-gp, encoded by ABCB1) or ABCG2 (encoded by ABCG2). Confirmatory assays were also performed using cells transfected to express P-gp, ABCG2, or MRP1 (encoded by ABCC1). Several commonly used ADC payloads were substrates of P-gp, including calicheamicin gamma1, monomethyl auristatin E, DM1, and DM4. All the pyrrolobenzodiazepines tested - SJG136, SGD-1882, SG2057, and SG3199 - were substrates of P-gp, ABCG2, and MRP1. […] These findings highlight the risk of transporter-mediated resistance with certain ADC payloads and underscore the importance of selecting payloads that evade ABC transporter recognition in future ADC development.
HEK-293 cells were transfected with empty vector (pcDNA) or vector containing the human ABCB1 (MDR-19), ABCG2 (R-5), or ABCC1 gene (MRP1) and were maintained in EMEM with 2 mg/mL G418 added to maintain transporter expression. The HeLa derivative KB-3-1 and the P-gp overexpressing KB-8-5-11 subline were maintained in DMEM; KB-8-5-11 additionally received 100 ng/mL colchicine. H460 parental cells were obtained from the Division of Cancer Treatment and Diagnosis Tumor Repository, National Cancer Institute at Frederick, MD and were cultured in RPMI. The ABCG2 expressing subline H460 MX20 was generated by selecting H460 cells in 20 nM mitoxantrone. Media in all cases was supplemented with 10% FBS and 1% penicillin-streptomycin. We explored 27 common ADC payloads, in two orthogonal, paired cell line sets-a drug selected and transfected set for each transporter--to identify substrates of the ABC transporters P-gp and ABCG2. Compounds were sourced from Levena Biopharma (San Diego, CA), Selleck Chem (Houston, TX), ChemieTek (Indianapolis, IN), or Microsource Discovery Systems (Gaylordsville, CT). Screening was performed as previously described. Briefly, cells were plated at a density of 500 cells/well in 1536 well plates with compounds added using a 1536-head pin tool (Kalypsys, San Diego CA). Cells were incubated with cytotoxic drugs and processed with CellTiter Glo reagent (Promega, Madison, WI) to determine viability after 48 hours. P-gp substrates were identified by comparing compound activity between paired sets of low-expressing (sensitive) and over-expressing (resistant) cell lines.
(In general: In ATP-based viability assays light output follows the ATP content of the culture.)

Molecules are shown by their SMILES. Records with an inconclusive call do not appear. The source made the active and inactive calls. The call rests on the fitted dose curve; in most records, active means well fitted inhibition curve with a large enough effect; inconclusive means small, poorly fitted or top-dose-only effect; inactive means flat fitted curve, though single readings scatter.

With `CCN(C(C)=O)[C@H]1CO[C@@H](O[C@H]2[C@H](O[C@H]3C#C/C=C\C#C[C@]4(O)CC(=O)C(NC(=O)OC)=C3/C4=C\CSSSC)O[C@H](C)[C@@H](NO[C@H]3C[C@H](O)[C@H](SC(=O)c4c(C)c(I)c(O[C@@H]5O[C@@H](C)[C@H](O)[C@@H](OC)[C@H]5O)c(OC)c4OC)[C@@H](C)O3)[C@@H]2O)C[C@@H]1OC`, the Potency was 33.6 nM (active). In the case of `CC(C)(C)OC(=O)Nc1ccc2[nH]c(C(=O)N3C[C@@H](CCl)c4c3cc(O)c3ccccc43)cc2c1`, the Potency is 30 nM (active).

Take `CN(C)CCOc1ccc2[nH]c(C(=O)N3C[C@@H](CCl)c4c3cc(O)c3ccccc43)cc2c1`: the Potency was 1.9 nM (active). `COC(=O)c1cc2c3c(cc(O)c2[nH]1)N(C(=O)c1cc2cc(OC)c(OC)c(OC)c2[nH]1)CC3CCl` (stereo not given): the Potency is 4.2 nM (active).

`CCN[C@H]1CO[C@@H](O[C@H]2[C@H](O[C@H]3C#C/C=C\C#C[C@]4(O)CC(=O)C(NC(=O)OC)=C3/C4=C\CSSSC)O[C@H](C)[C@@H](NO[C@H]3C[C@H](O)[C@H](SC(=O)c4c(C)c(I)c(O[C@@H]5O[C@@H](C)[C@H](O)[C@@H](OC)[C@H]5O)c(OC)c4OC)[C@@H](C)O3)[C@@H]2O)C[C@@H]1OC`: the Potency was 3 nM (active).
